Measured values taken from PubChem BioAssay AID720647 (Broad Institute, 2013).
Several values for one entry are separate records, joined by “and”; a condition that tells them apart may be missing. Identical values can stand only once. The campaign covered roughly 380,000 compounds. About 1,300 (0.34%) were called active.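 Rule for the calls: active = drop in luminescence signal, shown as inhibition above about 50% in the replicate tests (limit read from the data, passing the limit was not always enough); inconclusive = probably only some replicates passing the limit; inactive = the rest.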 For the sample, actives were picked, then their nearest neighbours and some compounds at random. Some compounds were tested as several samples or in several runs, with calls that do not always agree.

The compounds below were run on Drosophila bursicon receptor LGR2 (rickets) (assay: LGR2 cAMP reporter signal reduction – cell-based, HEK293, CRE-luciferase reporter, bursicon stimulation, primary screen (AID 720647;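 note: agonist challenge used bursicon conditioned medium at about half maximal strength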)). Conditions: bursicon-stimulated, 4 h, at 9.99 µM, stronger effect = higher value.

Row | Structure (SMILES) | inhibition
1 | COc1ccc2c3c(n(C)c2c1)[C@@H](CO)N(C(=O)c1ccccn1)CC31CN(C)C1 | 2.95% (inactive)
2 | COc1ccc(S(=O)(=O)N(C)C[C@@H]2OCCCC[C@@H](C)Oc3ccc(N(C)C)cc3C(=O)N([C@@H](C)CO)C[C@@H]2C)cc1 | -3.31% (inactive)
3 | O=C1CN(Cc2ccccc2)C[C@H]2[C@H](c3ccc(-c4ccccc4)cc3)[C@@H](CO)N12 | -6.09% (inactive)
4 | CC(=O)Nc1ccc(-c2csc(NC(=O)Nc3ccccc3)n2)cc1 | 94.1% (active)
5 | CN1[C@H](C(=O)N2CCc3ccccc3C2)[C@@H](CO)[C@@H]2Cn3c(ccc(-c4cncnc4)c3=O)[C@@H]21 | 1.15% (inactive)
6 | C[C@@H]1CN([C@@H](C)CO)C(=O)c2cc(-c3ccc(C#N)cc3)cnc2O[C@@H]1CN(C)Cc1cccnc1 | 21.1% (inactive)
7 | O=C(Nc1ccc2c(c1)[C@H]1C[C@@H](CC(=O)N3CCc4ccccc4C3)O[C@H](CO)[C@H]1O2)Nc1ccccc1F | 12.8% (inactive)
8 | C[C@@H]1CN([C@@H](C)CO)S(=O)(=O)c2ccc(C#CCN(C)C)cc2O[C@H]1CN(C)C(=O)C1CC1 | 6.68% (inactive)
9 | Clc1ccc(-c2cc(-c3ccccn3)on2)c(Cl)c1 | 80% (active)
10 | Cc1nc(=O)c(-c2ccccc2)c(C)n1-c1ccc(Br)cc1 | 4.28% (inactive)
11 | O=S(=O)(Nc1ccc(O)c2ccccc12)c1ccc(OC(F)(F)F)cc1 | 58.8% (active)
12 | COc1ccc(S(=O)(=O)N(C)C[C@@H]2Oc3c(NS(=O)(=O)c4ccccc4)cccc3C(=O)N([C@@H](C)CO)C[C@@H]2C)cc1 | -7.82% (inactive)
13 | C[C@@H]1CN([C@H](C)CO)C(=O)CCCn2cc(nn2)CO[C@@H]1CN(C)Cc1ccc2cccnc2c1 | -3.97% (inactive)
14 | Cn1cnc(S(=O)(=O)N2C[C@@H]3N[C@H](C2)C3c2ccc(/C=C/c3ccccc3)cc2)c1 (some centres not stated) | 7.15% (inactive) and -2.81% (inactive)
15 | COc1ccc(-c2ccc3c(c2)[C@@H]2[C@@H](CCN2S(=O)(=O)c2ccccc2F)[C@H](CO)N3)cc1 | -25.5% (inactive)
16 | CC(=O)NC(c1ccccc1)c1nc(-c2ccccc2C)cs1 (configuration not stated) | -19.2% (inactive)
17 | C[C@@H]1CN([C@@H](C)CO)C(=O)CCCn2cc(nn2)CO[C@H]1CN(C)Cc1ccc(C(=O)O)cc1 | 6.13% (inactive)
18 | COCCNC(=O)C[C@H]1CC[C@H]2[C@H](COc3ccc(NC(=O)C4CCOCC4)cc3C(=O)N2C)O1 | -14% (inactive)
19 | C[C@@H]1CCCCO[C@H](CN(C)C(=O)NC2CCCCC2)[C@@H](C)CN([C@H](C)CO)C(=O)c2cc(NS(=O)(=O)c3ccc(F)cc3)ccc2O1 | -5.15% (inactive)
20 | C(=N\Nc1ccc2ccccc2n1)/c1ccc2c(c1)OCO2 | 80.4% (active)
21 | CCOC(=O)/C=C/c1ccccc1O | -29.5% (inactive)
22 | COc1ccc2c3c(n(C)c2c1)[C@H](CO)N(Cc1ccccc1)CC31CN(C(=O)c2ccccc2F)C1 | 13.5% (inactive)
23 | Cc1noc(C)c1NC(=O)Nc1ccc2c(c1)C(=O)N([C@@H](C)CO)C[C@@H](C)[C@H](CN(C)C(=O)NC(C)C)O2 | 9.15% (inactive)
24 | N#CCCN(C(=O)COC(=O)c1ccc2c(c1)OCCO2)c1ccccc1 | 4.75% (inactive)

Row | Structure (SMILES) | inhibition
25 | CCC(=O)Nc1ccc2c(c1)OC[C@H](C)N(CC1CCCCC1)C[C@@H](C)[C@H](OC)CN(C)C2=O | 4.64% (inactive)
26 | CC12CCC(=O)C=C1CCC1C2C(O)CC2(C)C1CCC2(O)C(O)CO (configuration not stated) | -20.1% (inactive)
27 | O=C(C[C@H]1CC[C@H]2[C@@H](COC[C@@H](O)CN2Cc2ccccc2)O1)N[C@@H]1CCN(Cc2ccccc2)C1 | 1.95% (inactive)
28 | C[C@H]1CN([C@@H](C)CO)C(=O)c2cc(NC(=O)C3CCCCC3)ccc2O[C@H]1CN(C)C(=O)Nc1ccccc1 | 2.55% (inactive)
29 | O=C(Cn1cc(/C=N/NC(=O)c2cccc(C(F)(F)F)c2)c2ccccc21)Nc1ccc(F)cc1 | 13.4% (inactive)
30 | O=C(NCCc1ccc(C(F)(F)F)cc1)c1ccc2c(c1)OCO2 | -2.8% (inactive)
31 | O=C(NC1=CC(=O)c2ccccc2C1=O)c1ccccc1 | 61.4% (active)
32 | CO[C@@H]1CN(C)C(=O)c2cc(NS(C)(=O)=O)ccc2OC[C@@H](C)N(C(=O)C2CCC2)C[C@@H]1C | -11.1% (inactive)
33 | Cn1cnc(C(F)(F)F)c1-c1ccc([N+](=O)[O-])cc1 | -7.43% (inactive)
34 | COc1ccccc1Cc1c(-c2ccc(F)cc2)nc2ccc(C)cn12 | -38.1% (inactive)
35 | COCCCN(C(=O)Cn1ncc2c(=O)oc3ccc(C)cc3c21)C(C)c1ccncc1 (configuration not stated) | 0.725% (inactive)
36 | O=C(CNCc1ccc(Cl)cc1)Nc1cccc(C(=O)O)c1 | 22.7% (inactive)
37 | Cc1nc(-c2ccccc2)cn2c1nc1ccccc12 | 3% (inactive)
38 | O=C(Nc1ccccc1Cl)/C(Cl)=C(\Cl)S(=O)c1ccccc1 (configuration not stated) | 98.9% (active)
39 | Cc1noc(C)c1NC(=O)N(C)C[C@H]1Oc2ccc(NS(=O)(=O)c3ccc(F)cc3)cc2C(=O)N([C@@H](C)CO)C[C@H]1C | -0.097% (inactive)
40 | Cc1ccc(C(=O)N/C(=C/c2ccc(-c3cccc([N+](=O)[O-])c3)o2)C(=O)NCCCN(C)C)cc1 | 77.8% (active)
41 | COc1ccc2c3c(n(C)c2c1)[C@@H](CO)N(C(=O)Nc1ccc(F)cc1)CC31CN(C(=O)NC(C)C)C1 | -1.12% (inactive)
42 | COc1cccc(CNC(=O)C[C@@H]2CC[C@@H]3[C@H](COc4ccc(NC(C)=O)cc4C(=O)N3C)O2)c1 | 18.5% (inactive)
43 | COCC#Cc1ccc([C@@H]2[C@H](CO)N3C(=O)CN(C(=O)C4CCC4)C[C@@H]23)cc1 | 3.87% (inactive)
44 | O=C1c2ccccc2C(Nc2ccc3c(c2)OCCO3)N1Cc1ccco1 (configuration not stated) | 0.038% (inactive)
45 | CCc1nc2cccnc2n1-c1ccc(C(=O)O)cc1 | -11.5% (inactive)
46 | CCS(=O)(=O)N1CC2(CN(Cc3ccccc3)[C@@H](CO)c3c2c2ccc(OC)cc2n3C)C1 | -9.3% (inactive)
47 | O=C(CSC(=S)N1CCOCC1)c1ccccc1 | 69.5% (active)
48 | O=C(C[C@H]1C=C[C@@H](NC(=O)Nc2cc(F)ccc2F)[C@H](CO)O1)NCCCN1CCOCC1 | -7.04% (inactive)

Row | Structure (SMILES) | inhibition
49 | CCCNC(=O)C[C@@H]1CC[C@H]2[C@H](COc3ccc(NC(=O)c4ccc(Cl)cc4)cc3C(=O)N2C)O1 | -13.7% (inactive)
50 | CO[C@@H]1CN(C)C(=O)c2ccc(NC(C)=O)cc2OC[C@@H](C)N(CC2CC2)C[C@H]1C | -1.72% (inactive)
51 | O=C(O)c1ccc(N/N=C/c2ccc3ncccc3c2)cc1 | 88.1% (active)
52 | Cc1noc(C)c1NC(=O)Nc1ccc2c(c1)CC(=O)N([C@H](C)CO)C[C@@H](C)[C@@H](CN(C)S(=O)(=O)c1ccc(Cl)cc1)O2 | 4.84% (inactive)
53 | COc1ccc(CC(=O)NCc2nnc(SCC(=O)Nc3ncc(C)s3)n2C)cc1 | 8.94% (inactive)
54 | COc1ccc2c3c(n(C)c2c1)[C@H](CO)N(C(=O)CC1CC1)CC31CCN(Cc2nccs2)CC1 | 4.96% (inactive)
55 | C[C@@H]1CN([C@@H](C)CO)C(=O)c2cc(-c3ccc(F)cc3)cnc2O[C@H]1CN(C)C(=O)c1ccncc1 | 1.63% (inactive)
56 | C[C@H]1CN([C@@H](C)CO)C(=O)c2cccc(NS(=O)(=O)c3ccccc3)c2O[C@@H]1CN(C)S(=O)(=O)c1cn(C)cn1 | 6.37% (inactive)
57 | COC(=O)N(C)C[C@H]1OCc2ccccc2-c2ccccc2C(=O)N([C@@H](C)CO)C[C@H]1C | 2.52% (inactive)
58 | C[C@@H]1CN([C@H](C)CO)C(=O)c2cc(-c3ccccc3)cnc2O[C@H]1CN(C)C(=O)NC1CCCC1 | 9.83% (inactive)
59 | Cc1ccc(-c2cnc3c(c2)C(=O)N([C@H](C)CO)C[C@H](C)[C@@H](CN(C)S(C)(=O)=O)O3)cc1 | 14.4% (inactive)
60 | CCCCCCCCn1c2c(c(=N)c3c1CCC3)CCCC2 | 52.6% (active)
61 | Cn1cnc(S(=O)(=O)N2C[C@@H]3N[C@H](C2)C3c2ccc(-c3ccccc3F)cc2)c1 (some centres not stated) | 53% (active) and -30.1% (inactive)
62 | Cc1cc(C)nc(NS(=O)(=O)c2ccc(N/C=C\C(=O)c3cccs3)cc2)n1 | 0.601% (inactive)
63 | Cc1ccc2oc(=O)c3cnn(CC(=O)N4CCCCCC4)c3c2c1 | 15.6% (inactive)
64 | O=c1c2c(nc3cc(-c4cccc(Cl)c4)[nH]n13)CCCC2 | 53.6% (active)
65 | CC(C)CC#Cc1cnc2c(c1)C(=O)N([C@H](C)CO)C[C@H](C)[C@@H](CN(C)Cc1ccccc1C(=O)O)O2 | 9.07% (inactive)
66 | CCOc1ccc(NC(=O)C(C)N2C(=O)c3ccccc3C2=O)cc1 (configuration not stated) | -1.28% (inactive)
67 | CCCC(=O)N1CC2(CN(C(=O)NC(C)C)C2)c2c([nH]c3cc(OC)ccc23)[C@@H]1CO | 0.057% (inactive)
68 | CNC[C@@H]1Oc2ccc(NC(=O)Nc3ccc4c(c3)OCO4)cc2C(=O)N([C@H](C)CO)C[C@@H]1C | -5.83% (inactive)
69 | CCOc1ccc(NC(=O)N2CCN(CC)CC2)cc1 | -10.6% (inactive)
70 | Cc1ccc(C(=O)O/N=C(\N)c2ccccn2)cc1Cl | 88.8% (active)
71 | COc1cccc2cc(/C(C)=N/NC(=O)c3ccco3)oc12 | -27.1% (inactive)
72 | c1c2c(cc3sc(N4CCCCC4)nc13)OCCO2 | 85.3% (active)
